Active and inactive are the calls of the source. Calls follow the shape of the dose curve; as a rule, active = well fitted curve in the direction sought with a large enough effect; inactive = no such curve, though single readings can be large or run the other way.

Alpha-galactosidase (Coffea arabica), sequence (Q42656 whole entry, looked up): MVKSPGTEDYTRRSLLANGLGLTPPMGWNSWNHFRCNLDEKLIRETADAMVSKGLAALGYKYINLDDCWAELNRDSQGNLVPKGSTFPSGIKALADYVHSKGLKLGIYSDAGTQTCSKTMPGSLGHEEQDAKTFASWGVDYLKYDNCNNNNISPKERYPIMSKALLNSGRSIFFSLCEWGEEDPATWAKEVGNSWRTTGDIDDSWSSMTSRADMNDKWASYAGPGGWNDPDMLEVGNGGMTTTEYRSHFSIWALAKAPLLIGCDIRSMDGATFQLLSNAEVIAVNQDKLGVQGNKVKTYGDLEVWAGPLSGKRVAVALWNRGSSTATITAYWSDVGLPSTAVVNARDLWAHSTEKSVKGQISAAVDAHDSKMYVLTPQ

This experiment has as its target Alpha-galactosidase (Coffea arabica) (UniProt Q42656). As to the kind of experiment: Counterscreen for Glucocerebrosidase Inhibitors: qHTS Assay for Coffee Bean alpha-Galactosidase at pH 5.9 (AID 998).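 Also: plate controls were uninhibited enzyme for no effect and no-enzyme basal signal for full effect.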 The note with it: coffee bean alpha-galactosidase enzyme assay; series mostly up to 76.9 µM; activity, negative = inhibition: at the top concentration. From the text:
NIH Chemical Genomics Center [NCGC]
NIH Molecular Libraries Screening Centers Network [MLSCN]
PI Name: Zheng, Wei [NIH]
Alpha-galactosidase is a homodimeric glycoprotein that hydrolyzes the terminal alpha-galactosyl moieties from glycolipids and glycoproteins. Deficiency of this enzyme results in Fabry Disease with progressive accumulation of globotriaosylceramide and other glycosphingolipids in vascular endothelial cells that causes renal failure, myocardial infarction and stroke, and premature death in patients. It has reported that the improper folding and trafficking of alpha-galactosidase resulted from the genetic mutations may account for a significant numbers of Fabry patients. […] We optimized this coffee bean alpha-galactosidase assay in 1536-well plate format as a counter-screen assay for identifying the selective small molecule inhibitors of other lysosomal enzymes.
NCGC Assay Protocol Summary:
This is a fluorogenic enzyme assay with 4-Methylumbelliferyl alpha-D-galactopyranoside as the substrate and green coffee bean […] (from Sigma-Aldrich) as the enzyme preparation. Upon the hydrolysis of this fluorogenic substrate, the resulting product, […]. 4-Methyllumbelliferone, can be excited at 365 nm and emits at 440 nm which can be detected by a standard fluorescence plate reader. Data were normalized to the controls for basal activity (without enzyme) and 100% activity (with enzyme). In the AC50 values were determined from concentration-response data modeled with the standard Hill equation.
Assay buffer: 50 mM citric acid, 0.005% Tween-20, pH 5.9. (pH 5.9 is an optimal condition for this enzyme assay.)
1536-well assay protocol for the coffee bean alpha-galactosidase:
(1) Add 2 ul/well of enzyme (2 nM final)
(2) Add 23 nL compounds in DMSO solution. The final titration was 0.7 nM to 77 uM.
(3) Add 1 ul of substrate (80 uM final)
(4) Incubate at room temperature for 20 min.
(5) Add 2 ul stop solution (1M NaOH and 1M Glycine mixture, pH 10)
(6) Detect the assay plate in a ViewLux plate reader (PerkinElmer) with Ex=365 nm and Em=440nm.
Keywords: Alpha-galactosidase, Fabry Disease, pharmacological chaperone, chaperone therapy, high throughput screening, alpha-galactosidase inhibitor, MLSMR, MLSCN, NIH Roadmap, qHTS and NCGC
On the technique in general: The purpose of a counterscreen is to sort out artefacts and off-target activity.
On to `CCCCNc1c(C(=O)OCC)c(C)nc2c1cnn2CC`, for which the “activity, negative = inhibition” value was 5.07% (inactive).
The result for `O=C(O)c1nn(Cc2ccc(Cl)cc2Cl)c2ccccc12` reads 0.0233% (inactive).
The result for `Cn1c(=O)c2c(ncn2C)n(C)c1=O` reads 5.54% (inactive).
Then `CN(C)CCCN1c2ccccc2Sc2ccc(C(F)(F)F)cc21`, with -1.14% (inactive); and `Oc1cc(O)c2c(c1)O[C@H](c1ccc(O)c(O)c1)[C@H](O)C2`, with 0.413% (inactive).
For the compound `CN(C)CCCN1c2ccccc2Sc2ccccc21`, the “activity, negative = inhibition” value is -0.54% (inactive).
`COC(=O)C1=C(C)NC(C)=C(C(=O)OC)C1c1ccccc1[N+](=O)[O-]`: the “activity, negative = inhibition” value is -0.797% (inactive).
The result for `NC(N)=NCCC[C@H](N)C(=O)O` reads -1.37% (inactive); that for `C[C@]12C=CC(=O)C=C1CC[C@H]1[C@@H]3C[C@@H](O)[C@](O)(C(=O)CO)[C@@]3(C)C[C@H](O)[C@@]12F`, 0.346% (inactive).
Then `COc1ccc2c(c1)c(CC(=O)O)c(C)n2C(=O)c1ccc(Cl)cc1`, with -0.298% (inactive).
The result for `Cc1cc(C(C)(C)C)c(O)c(C)c1CC1=NCCN1` reads 0.333% (inactive).
In the case of `CCN(CC)CCOCCOC(=O)C1(c2ccccc2)CCCC1`, the “activity, negative = inhibition” value was -3.12% (inactive).
Regarding `CCCCNc1ccc(C(=O)OCCN(C)C)cc1`, the “activity, negative = inhibition” value is -0.178% (inactive).
The result for `NCCc1ccc(O)c(O)c1` reads -1.51% (inactive); that for `CC(C)(C)c1ccc(C(O)CCCN2CCC(C(O)(c3ccccc3)c3ccccc3)CC2)cc1` (stereo not given), -7.68% (inactive).
The result for `CCN(CC)CC(=O)Nc1c(C)cccc1C` reads 0.685% (inactive); that for `C[C@]12CCC(=O)C=C1CC[C@@H]1[C@@H]2[C@@H](O)C[C@@]2(C)[C@H]1CC[C@]2(O)C(=O)CO`, 1.34% (inactive); that for `COC(=O)[C@@H](N)Cc1ccc(O)c(O)c1`, 1.22% (inactive).
The result for `Nc1c2c(nc3ccccc13)CCCC2` reads -1.84% (inactive); that for `O=C(O)CP(=O)(O)O`, -2.64% (inactive).
For the compound `CCOC(=O)C(C)(C)Oc1ccc(Cl)cc1`, the “activity, negative = inhibition” value is 1.12% (inactive).
The result for `COCC(=O)O[C@]1(CCN(C)CCCc2nc3ccccc3[nH]2)CCc2cc(F)ccc2[C@@H]1C(C)C` reads -6.98% (inactive); that for `CCCOc1ccccc1-c1nc2n[nH]nc2c(=O)[nH]1`, 0.735% (inactive); that for `C[C@]12CCC(=O)C=C1CC[C@@H]1[C@@H]2C(=O)C[C@@]2(C)[C@H]1CC[C@]2(O)C(=O)CO`, 0.33% (inactive).
Then `COc1cc(C(=O)OCCCN2CCCN(CCCOC(=O)c3cc(OC)c(OC)c(OC)c3)CC2)cc(OC)c1OC`, with -2.42% (inactive); and `C[N+](C)(C)CCCCCCCCCC[N+](C)(C)C`, with 1.38% (inactive).
The result for `Cn1cnc2c1c(=O)[nH]c(=O)n2C` reads 0.336% (inactive); that for `C[C@]12CCC(=O)C=C1CC[C@@H]1[C@@H]2CC[C@@]2(C)[C@H]1CC[C@]2(O)C(=O)CO`, -1.66% (inactive).
Regarding `C[C@]12CC[C@@H]3c4ccc(O)cc4CC[C@H]3[C@@H]1CCC2=O`, the “activity, negative = inhibition” value is 6.2% (inactive).
The result for `COc1nc(C)nc(Cl)c1NC1=NCCN1` reads 1.72% (inactive).
The result for `Brc1c(NC2=NCCN2)ccc2nccnc12` reads -6.1% (inactive).
The result for `C#CCN(C)Cc1ccccc1` reads -0.36% (inactive); that for `NCCc1cnc[nH]1`, 1.69% (inactive).
Turning to `CN(C)CCOC(c1ccccc1)c1ccccc1`, the “activity, negative = inhibition” value is -1.34% (inactive).
The result for `C[C@H](N)[C@H](O)c1ccc(O)c(O)c1` reads 0.881% (inactive); that for `NC(=O)CC[C@@H](N)C(=O)O`, 2.54% (inactive).
Then `COc1ccc(CN(CCN(C)C)c2ccccn2)cc1`, with -0.235% (inactive); and `Cc1ccc(=O)n(-c2ccccc2)c1`, with 0.131% (inactive); and `CN1[C@@H]2CC[C@H]1CC(OC(=O)c1cc(Cl)cc(Cl)c1)C2` (stereo not given in full), with -1.78% (inactive).
Take `CCc1cccc(N(C)C(N)=Nc2cccc3ccccc23)c1`: the “activity, negative = inhibition” value was -7.83% (inactive).

The record behind these values is PubChem BioAssay (NCATS).
